Source: PubChem BioAssay
JMJD2A Tudor: inhibitors of human JMJD2A Tudor domain. O75164. AlphaScreen JMJD2A-Tudor / H3K4me3 peptide binding. Potency, µM (doses to about 114 µM), without a hit: at the top dose activity change, negative = inhibition, actives largely listed as inhibitors. 390,000 tested, 4.4% active; also: % is scaled to controls: 0 for no effect and ±100 for the full control effect; nearly all actives have a fitted effect of over 50% in size
HP1b binding inh: blocks HP1-beta chromodomain binding to methylated histone tails | AID 540317 | Potency, µM (top dose mostly 114 µM), for inactives: at the top dose activity change, negative = inhibition, actives largely listed as inhibitors | AlphaScreen HP1-beta / biotin-H3K9me3 peptide binding | P83916 | 390,000 tested, 0.56% active; also: nearly all actives have a fitted effect of over 70% in size
Target sequence (P83916 whole entry, looked up): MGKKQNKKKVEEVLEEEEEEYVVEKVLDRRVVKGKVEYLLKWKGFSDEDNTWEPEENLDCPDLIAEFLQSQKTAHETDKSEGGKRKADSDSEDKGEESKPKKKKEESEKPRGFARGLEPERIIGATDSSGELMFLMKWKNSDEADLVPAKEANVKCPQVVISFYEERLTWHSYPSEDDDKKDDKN
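HP1-beta protein (50 nM final) preincubated 30 min at room temperature with biotinylated H3(1-18)K9me3 peptide (50 nM) in PBS pH 7.4, 0.01% Tween-20, then compound added for 30 min. AlphaScreen streptavidin donor/nickel chelate acceptor beads (10 ug/mL final), 30 min dark, luminescence read.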
G9a inh: G9a (human) methyltransferase inhibition. AID 504332. 350,000 tested, 8.8% active. Q96KQ7. G9a H3K9 monomethylation, AlphaScreen, 2 h. Potency, µM (titrated, usually from 102 µM), inactives show at the highest dose activity, negative = inhibition, usual class: inhibitors; also: % is scaled to controls: 0 for no effect and ±100 for the full control effect; nearly all actives have a fitted effect of over 75% in size
Target sequence (Q96KQ7 913-1193 limits assumed): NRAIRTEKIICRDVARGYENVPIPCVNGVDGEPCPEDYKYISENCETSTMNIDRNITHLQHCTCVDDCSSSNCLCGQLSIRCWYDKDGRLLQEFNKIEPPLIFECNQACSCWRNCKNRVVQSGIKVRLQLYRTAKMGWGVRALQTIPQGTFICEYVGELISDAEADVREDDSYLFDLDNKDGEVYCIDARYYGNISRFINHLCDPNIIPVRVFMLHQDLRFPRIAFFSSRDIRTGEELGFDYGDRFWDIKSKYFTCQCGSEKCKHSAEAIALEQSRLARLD
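Chemiluminescent proximity detection of H3K9 monomethylation, read after 10 min bead incubation in the dark. Reaction: 20 nM G9a, 500 nM biotin-H3K9 peptide, 20 uM SAM cofactor, 2 h, room temperature, following 15 min enzyme-compound preincubation.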
Sfp PPTase inh: Sfp phosphopantetheinyl transferase inhibition; 310,000 tested, 3.5% active; Potency, µM, for inactives: largest response in the series, negative = inhibition, usual class: inhibitors; Biochemical Sfp PPTase activity, qHTS; AID 1490; Q9F4F7;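 also: the enzyme is Sfp with the accession as filed and its product quenches rhodamine fluorescence; 0% = enzyme reaction without inhibitor and -100% = no enzyme wells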
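Buffer: 50 mM Hepes-Na pH 7.6, 10 mM MgCl2, 0.01% Nonidet P-40, 0.01% BSA. Enzyme 15 nM, pre-exposed to compound 15 min; substrates then added and fluorescence change tracked over 30 min.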
BAZ2B block: inhibitors of human BAZ2B bromodomain; Q9UIF8; AlphaScreen BAZ2B-H3K14Ac peptide displacement; 360,000 tested, 4.4% active; Potency, µM (series often up to 114 µM), for the others: at the highest dose activity change, negative = inhibition, hits mostly inhibitors; also: % is scaled to controls: 0 for no effect and ±100 for the full control effect; nearly all actives have a fitted effect of over 60% in size
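BAZ2B 50 nM plus b-H3(5-23)K14Ac 50 nM, PBS pH 7.4/0.01% Tween-20, 30 min RT; compound added (max 110 uM), 30 min RT; streptavidin donor/Ni-chelate acceptor beads 10 ug/mL final, 20 min dark; AlphaScreen read.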
L3MBTL1 block: blocks human L3MBTL1 | Potency, µM (series often up to 57.1 µM), for inactives: top-dose activity, negative = inhibition, most hits filed as inhibitors | Q9Y468 | AID 485360 | 230,000 tested, 0.66% active | AlphaScreen L3MBTL1–H3K9me1 peptide binding; also: % is scaled to controls: 0 for no effect and ±100 for the full control effect; nearly all actives have a fitted effect of over 60% in size
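Displacement of a biotinylated histone H3(1-15) peptide monomethylated at Lys9 (75 nM) from L3MBTL1 (50 nM) was measured by AlphaScreen after a 30 min room-temperature compound incubation; cefsulodin titration served as intraplate control.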
Numbers without * were called inactive; u = inconclusive; x = no result given; [ ] = another dose, or the depositor's remark. The list is not random: actives were taken first. Their share in the collection is about 12%. Calls follow the shape of the dose curve; as a rule, active = well fitted curve in the direction sought with a large enough effect; inconclusive = small, poorly fitted or top-dose-only effect, or another doubt; inactive = no such curve, though single readings can be large; an effect the other way counts as inactive or inconclusive. Potency is read from the fitted curve at half-maximal effect.

SMILES	JMJD2A Tudor	HP1b binding inh	G9a inh	Sfp PPTase inh	BAZ2B block	L3MBTL1 block
CC1(C)CC(NC(=S)NCc2ccc3c(c2)OCO3)CC(C)(C)N1	x	x	39.8µM*	-10.2%	56.2µM*	-1.6%
O=[N+]([O-])c1ccccc1/C=N/N1CCN(c2ccccn2)CC1	u	-11.2%	u	4.6%	12.6µM*	u
CCCOC(=O)C1[C@H]2C(=O)N(Cc3ccco3)C[C@]23C=C[C@H]1O3 (stereo partly specified)	-18.0%	37.6%	50.1µM*	u	9.8%	-1.8%
CCc1ccc(NC(=O)Cn2c3[n+](c4c(F)c(F)ccc42)CCCCC3)cc1	-1.4%	29.7%	u	u	-22.7%	39.8%
COc1cc2nc(N3CCN(C(=O)C4COc5ccccc5O4)CC3)nc(N)c2cc1OC (stereo unspecified)	-15.1%	23.3%	27.5%[12.7 µM]	56.2µM*	u	-2.0%
CN1C(=O)c2ccccc2C(C(=O)O)C1c1cn(C)c2ccccc12 (stereo unspecified)	44.7µM*	u	-14.5%	1.8%	-0.2%[57.1 µM]	-6.9%
CCOC(=O)N1CCN(S(=O)(=O)c2ccc(C(=O)NNc3nc4c(C)cc(C)cc4s3)cc2)CC1	u	4.7%	44.7µM*	u	-11.4%	-29.3%
Nc1cc2nsnc2cc1Br	-34.7%	u	u	39.8µM*	12.0%[57.1 µM]	15.8µM*
O=C(NCCCN1CCCCC1)c1cc(Sc2ccc(Cl)cc2)nc2ccccc12	-22.0%	11.6%	-5.0%[59 µM]	x	-10.2%	x
CC(C)CC(NC(=O)C(NC(=O)C1OC2OC(C)(C)OC2C2OC(C)(C)OC12)C(C)C)C(=O)O (stereo unspecified)	4.2%	27.2%	8.4%	3.4%	2.2%	3.0%
N#C/C(=C\c1ccncc1)c1nc2ccccc2c(=O)[nH]1	-7.7%	36.7%	25.1µM*	-17.6%	u	u
Cc1ccc(OCC(=O)N/N=C/C=C/c2ccco2)cc1C	-33.8%	-19.4%	39.8µM*	44.7µM*	u	-8.6%
CCN(CC)CCN(C(=O)c1ccc2ncsc2c1)c1nc2cc3c(cc2s1)OCO3	50.1µM*	-24.6%	x	35.5µM*	39.8µM*	x
COc1ccc(C(=O)OC/C(O)=C(\C#N)c2nc3ccccc3[nH]2)cc1S(=O)(=O)N1CCOCC1	-10.3%	30.1%	79.4µM*	13.5%	2.5%	9.2%
COc1cccc(C(c2sc3nc(-c4ccco4)nn3c2O)N2CCC3(CC2)OCCO3)c1 (stereo unspecified)	-18.5%	4.1%	u	x	-17.7%	x
CCCNC(=O)CSc1nc(-c2ccc(OC)cc2)cc(C(F)(F)F)n1	-16.8%	20.8%	9.4%[59 µM]	x	-2.3%	x
COc1ccc(-c2nn(-c3ccccc3)cc2C(=O)Nc2nccs2)cc1	-23.5%	18.2%	-31.8%	21.9%	-10.5%	x
CCOC(=O)c1sc(=S)n(-c2cc(F)ccc2F)c1N	u	-34.9%	26.2%[0.501 µM]	56.2µM*	-9.4%	-1.5%
O=C1N=C(N2CCN(c3ccccc3)CC2)S/C1=C/c1ccco1	u	2.6%	50.1µM*	-6.2%	44.7µM*	-2.1%
CCOc1ccccc1NC(=O)Cn1c(=O)sc2ccccc21	-17.2%	28.3%	8.3%	14.0%	4.7%	1.5%
C=CCNC(=O)N1CCc2nc(COc3ccccc3)c3c(c2C1)CO[C@@H](C)C3	x	x	x	3.4%	x	x
O=C1C=CN2CCCCC2CC1 (stereo unspecified)	u	-0.1%	x	x	x	-6.8%
Cc1cc(C)nc(SCC(=O)Nc2cc(C)on2)n1	-14.3%	14.2%	6.9%[59 µM]	12.4%	33.9%	37.9%
CCOC(=O)C1CCCN(C(=S)NC2CCCCC2)C1 (stereo unspecified)	-13.1%	11.8%	1.3%	-1.6%	-7.1%	-3.1%
O=C(N/N=C/c1ccc(O)cc1O)c1ccc(NC(=O)C2CCCCC2)cc1	-18.4%	50.6%	50.8%	-4.5%	-13.6%	x
SMILES	JMJD2A Tudor	HP1b binding inh	G9a inh	Sfp PPTase inh	BAZ2B block	L3MBTL1 block
CCS(=O)(=O)C1=NSC2=NC(=O)/C(=C\c3ccc(OS(=O)(=O)c4ccccc4)c(OC)c3)C(=N)N21	56.2µM*	-5.3%[57 µM]	39.8µM*	-11.4%	50.1µM*	x
COc1ccc(CNC(=O)Nc2cccs2)cc1OC	-24.8%	-13.8%	12.6µM*	25.1µM*	-29.4%	-3.7%
CC(C)NC(=O)N(C)C[C@H]1Oc2c(NC(=O)Cc3ccccc3)cccc2C(=O)N([C@H](C)CO)C[C@@H]1C	u	1.5%	x	x	x	3.7%
O=C(c1ccco1)N1N=C(c2cccs2)CC1c1ccc(F)cc1 (stereo unspecified)	-13.7%	28.3%	-28.8%[59 µM]	56.2µM*	-3.0%	x
COc1ccc(C(=O)Nc2ccc(N3CCCCCC3)cc2)cc1S(=O)(=O)N1CCOCC1	7.08µM*	u	u	x	28.2µM*	u
CCCCN(CC)CCOc1cccc2ccccc12	x	x	39.5%[59 µM]	u	x	x
COc1ccc(N(CC(=O)Nc2ccccc2C(=O)O)S(=O)(=O)c2ccc(C)c([N+](=O)[O-])c2)cc1	-25.8%	23.3%	39.8µM*	12.3%	u	-8.1%
Cc1c(C(=O)N(Cc2ccc(N(C)C)cc2)C2CCS(=O)(=O)C2)oc2ccccc12 (stereo unspecified)	14.1µM*	u	12.6µM*	-9.8%	28.2µM*	-16.7%
O=C(O)C1C2CCC(CC2)C1C(=O)O (stereo unspecified)	u	37.5%	x	x	x	x
Cc1ccc(Cl)cc1N1CCN(C(=O)CN(c2ccccc2)S(=O)(=O)N(C)C)CC1	-12.0%[11.4 µM]	5.6%	-9.5%	-16.8%	44.7µM*	x
Cc1ccc(C)c(N2CCN(S(=O)(=O)c3csc(C(N)=O)c3)CC2)c1	-28.9%	6.0%	11.9%[59 µM]	-3.5%	u	x
O=C(CSc1nnc(-c2ccccn2)o1)Nc1ccccc1C(F)(F)F	-17.8%	5.4%	70.8µM*	-9.5%	50.1µM*	x
COc1ccc(NS(=O)(=O)c2cccc3nonc23)c(OC)c1	-25.2%	-12.9%	39.8µM*	-23.0%	u	-23.7%
O=C(Nc1ccc(F)cc1F)c1cc(-c2ccco2)nc2ccccc12	-11.7%	17.3%	44.7µM*	31.6µM*	4.5%	x
CCN(CC)CCN(C(=O)c1ccco1)c1nc2cc(C)cc(C)c2s1	u	-7.7%	-39.5%[59 µM]	x	-32.8%	x
CCOc1cccc(C(=O)N(Cc2ccc(CC)cc2)C2CCS(=O)(=O)C2)c1 (stereo unspecified)	-0.7%	17.4%	18.5%[59 µM]	x	-9.9%	x
C(=N\Nc1ccccc1)/c1ccc(N2CCOCC2)cc1	u	1.6%	3.98µM*	-1.5%	-33.2%[57.1 µM]	-8.3%
CC(C)Cn1c(CCC(N)=O)nnc1SC(C)C(=O)Nc1ccc2c(c1)OCO2 (stereo unspecified)	-13.8%	23.2%	2.9%[12.7 µM]	x	8.0%	-0.2%
COc1ccc(-n2c(=O)c(-c3ccc(F)cc3)nc3cncnc32)cc1	x	x	17.2%[0.501 µM]	-4.5%	x	x
CC(C)(C)NC(=O)NC(=O)COC(=O)C1CCN(S(=O)(=O)c2cccs2)CC1	3.4%	21.1%	8.4%[59 µM]	x	5.4%	0.8%
CCCCc1cc2c(cn1)=C(OC(=O)c1cccs1)C(C)(OC(=O)CC)C(=O)C=2 (stereo unspecified)	x	x	x	-1.8%	x	x
